Compound activity (PubChem BioAssay)
Sfp PPTase inh: inhibitors of Bacillus subtilis Sfp phosphopantetheinyl transferase. Q9F4F7. Biochemical Sfp PPTase activity, qHTS. Potency, µM, usual class: inhibitors. 310,000 tested, 3.5% active. AID 1490;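 note: the enzyme is Sfp with the accession as filed and its product quenches rhodamine fluorescence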
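Buffer: 50 mM Hepes-Na pH 7.6, 10 mM MgCl2, 0.01% Nonidet P-40, 0.01% BSA. Enzyme 15 nM, pre-exposed to compound 15 min; substrates then added and fluorescence change tracked over 30 min.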
BAZ2B block: blocks human BAZ2B. Q9UIF8. AlphaScreen BAZ2B-H3K14Ac peptide displacement. Potency, µM (titrated, usually from 114 µM), hits mostly inhibitors. 360,000 tested, 4.4% active. AID 504333; note: nearly all actives have a fitted effect of over 60% in size
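Multi-concentration screen (max 110 uM) measuring displacement of acetylated histone H3 peptide from BAZ2B by AlphaScreen, using 50 nM protein, 50 nM peptide and 10 ug/mL streptavidin donor plus Ni-chelate acceptor beads.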
HP1b chromo inh: HP1-beta chromodomain-methylated histone interaction inhibition; P83916; AlphaScreen HP1-beta / biotin-H3K9me3 peptide binding; Potency, µM (highest dose often 114 µM), usual class: inhibitors; 390,000 tested, 0.56% active; AID 540317; note: nearly all actives have a fitted effect of over 70% in size
Target sequence (P83916 whole entry, looked up): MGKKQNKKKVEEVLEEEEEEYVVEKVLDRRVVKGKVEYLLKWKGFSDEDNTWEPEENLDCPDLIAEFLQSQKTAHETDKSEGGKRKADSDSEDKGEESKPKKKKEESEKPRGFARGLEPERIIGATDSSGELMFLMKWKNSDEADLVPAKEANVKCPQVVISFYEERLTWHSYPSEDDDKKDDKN
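AlphaScreen: HP1-beta (50 nM) preformed 30 min with biotin-H3(1-18)K9me3 peptide (50 nM) in PBS pH 7.4, 0.01% Tween-20. Compound added for 30 min at RT, then streptavidin donor/nickel chelate acceptor beads (10 ug/mL) for 30 min.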
JMJD2A Tudor: JMJD2A Tudor domain (human) inhibition; O75164; AlphaScreen JMJD2A-Tudor / H3K4me3 peptide binding; Potency, µM (doses to about 114 µM), actives largely listed as inhibitors; 390,000 tested, 4.4% active; note: nearly all actives have a fitted effect of over 50% in size
TDP1 block: TDP1 (human) enzyme inhibition; AID 485290; Potency, µM (titrated, usually from 130 µM), usual class: inhibitors; recombinant TDP1, AlphaScreen DNA substrate cleavage; 350,000 tested, 0.28% active; Q9NUW8; note: nearly all actives have a fitted effect of over 40% in size
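E. coli-derived human Tdp1, 1 nM final. Cpd preinc 15 min RT; substrate 15 nM final, 5 min RT; AS bead mix 10 ug/ml final, 10 min RT. Signal loss = tyrosine-FITC cleavage. No-enzyme wells = max signal.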
G9a block: inhibitors of human histone lysine methyltransferase G9a; Potency, µM (series often up to 102 µM), usual class: inhibitors; Q96KQ7; G9a H3K9 monomethylation, AlphaScreen, 2 h; 350,000 tested, 8.8% active; note: nearly all actives have a fitted effect of over 75% in size
Target sequence (Q96KQ7 913-1193 limits assumed): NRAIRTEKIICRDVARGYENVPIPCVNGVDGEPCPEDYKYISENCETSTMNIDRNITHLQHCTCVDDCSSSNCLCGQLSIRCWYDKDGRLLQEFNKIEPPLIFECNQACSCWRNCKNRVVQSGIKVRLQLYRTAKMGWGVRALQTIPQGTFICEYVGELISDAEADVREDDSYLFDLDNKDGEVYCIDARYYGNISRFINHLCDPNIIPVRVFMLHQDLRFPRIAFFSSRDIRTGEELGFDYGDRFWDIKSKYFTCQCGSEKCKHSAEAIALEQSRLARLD
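Signal arises when biotinylated H3K9 peptide, once monomethylated, bridges streptavidin donor and antibody-captured acceptor beads. Enzyme at 20 nM was preincubated 15 min with test compounds; peptide 500 nM and SAM 20 uM then reacted for 2 h.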
Hits are given with their value; n = inactive; u = inconclusive; x = no result given; [ ] = dose if it differs, or a comment. In the library only some 12% were active in any assay of this set; here they are far more common. Calls come from the whole dose curve; as a rule, active = well fitted curve in the direction sought with a large enough effect; inconclusive = small, poorly fitted or top-dose-only effect, or another doubt; inactive = no such curve, though single readings can be large; an effect the other way counts as inactive or inconclusive.

SMILES	Sfp PPTase inh	BAZ2B block	HP1b chromo inh	JMJD2A Tudor	TDP1 block	G9a block
CSc1nsc(SC)c1NC(=O)N1CCCCC1	n	n	n	n	n	45µM
O=C(NCC1CCN(c2ccc(S(=O)(=O)N3CCOCC3)cc2)CC1)c1ccc(Cl)cc1	n	n	n	n	n	u
O=C(CNC(=O)c1ccccn1)N=Nc1c(O)[nH]c2ccccc12	n	n	n	n	n[0.0935 µM]	n
Cc1cc(C(=O)N/N=C/c2cccn2C)n[nH]1	n	n	n	n	n	u
CCCCn1c(SCN2C(=O)c3ccccc3C2=O)nc2cc(S(N)(=O)=O)ccc21	n	n	n	n	n	40µM
COC(=O)CN=Cc1c(C)[nH]n(-c2ccccc2)c1=O	n	n	n	n	n	u
Cc1cccc(N2CCN(c3ccc(C(=O)O)cc3NC(=O)c3cccc(Cl)c3)CC2C)c1 (centres undefined)	x	u	n	56µM	n	n
CCN(CC)S(=O)(=O)c1cccc(C(=O)OCC(=O)N2CC(=O)Nc3ccccc32)c1	n	n	n	n	n	20µM
Cc1cccc(-n2nnc(-c3nc(-c4cccs4)no3)c2N)c1	x	n	n	n	n	n
Cn1c(=O)c(-c2cc(F)cc(F)c2)nc2cnc(Nc3ccccc3)nc21	n	x	x	x	x	n[0.501 µM]
COc1ccc(N2CC(NC(=O)c3cccs3)CC2=O)cc1 (centres undefined)	x	n	n	n	n	n
COc1cc([N+](=O)[O-])cc(/C=N/NC(=O)c2cccnc2)c1O	n	18µM	n	22µM	n	x
CC(C)C(=O)NC(c1ccco1)c1c(O)ccc2ccccc12 (centres undefined)	n	n	n	u	n	32µM
CCOc1ccc(C(=O)Nc2cccc3cccnc23)cc1	n	n	n	n	x	n
COC(=O)C1CCN(C(=O)C2CCC(=O)N(CCCc3ccccc3)C2)CC1 (centres undefined)	n	n	n	n	n	n
CCN(CC)c1ccc(C(=O)OCC(=O)N2CCN(c3ccccc3)CC2)cc1	n	n	n	4.47µM	n	n
Cc1ccc(C)c(OCCC(=O)OC(C)C(=O)Nc2c(C)n(C)n(-c3ccccc3)c2=O)c1 (centres undefined)	x	n	n	n	x	n
Cc1nn(-c2ccccc2)c(C)c1/C=N/N1CCN(c2ccccc2)CC1	n	u	n	20µM	n	u
CCCCCCCC(=O)O[C@H](CC(=O)O)C[N+](C)(C)C	n	x	x	x	n	x
COc1cccc(NC2=C(C#N)C(=O)NC(c3cccc(OC)c3O)S2)c1 (centres undefined)	25.1µM	n	n	n	n	44.7µM
CN(C)c1ccc(Nc2nc(N)c3ccccc3n2)cc1	25µM	14µM	32µM	40µM	x	10µM
Cc1ccc(S(=O)(=O)N2CCOCC2)cc1N/N=C(\C#N)c1nc2ccccc2[nH]1	n	n	n	n	n	35µM
CC1=C(C)C(=O)C(N2CCOCC2)=CC1=O	n	u	n	n	n	45µM
CN(C)c1ccc(NC(=O)c2ccc3nc[nH]c3c2)cc1	n	44.7µM	n	n	x	u
COc1cc(/C=C(\C#N)C(=O)Nc2cccc(C(=O)O)c2)ccc1OCc1ccc(Cl)cc1	n	45µM	n	u	n[0.0935 µM]	n
SMILES	Sfp PPTase inh	BAZ2B block	HP1b chromo inh	JMJD2A Tudor	TDP1 block	G9a block
O=c1[nH]c2ccc(S(=O)(=O)Nc3ccccc3O)cc2[nH]1	n	n	n	n	x	2.2µM
Cc1cc(C(=O)COC(=O)c2cc(O)c3ccccc3c2O)c(C)n1CC1CCCO1 (centres undefined)	79µM	50µM	28µM	32µM	n	10µM
Cc1cccc2cc(C(c3nnnn3Cc3ccc4c(c3)OCO4)N3CCCC3)c(=O)[nH]c12 (centres undefined)	56µM	n	n	n	n	18µM
O=C(O)c1ccccc1-c1ccc(/C=C2\SC(=O)N(c3ccccc3)C2=O)o1	n	u	n	n	x	7.1µM
COc1cc(CNCCO)ccc1OCCc1ccccc1	n	n	n	n	n	n
CC(=O)Nc1ccccc1-c1ccccc1[N+](=O)[O-]	x	x	n	n	x	x
NC(=O)N1CCC2(CC1)NC(=O)N(c1ccccc1)N2	n	n	n	n	n	7.9µM
COC(=O)C1C(O)CC[C@H]2CN3CCc4c([nH]c5ccccc45)C3C[C@H]12 (some centres undefined)	n	x	x	x	n	x
Oc1ccc(Cl)cc1CNc1cccc2cccnc12	n	u	n	u	n	n
CCn1c(SCC(=O)Nc2cc(C)on2)nnc1-c1ccc(OC)cc1	n	n	n	n	n	n
Cc1c(-c2ccccc2)sc(N)c1C(=O)N1CCOCC1	44.7µM	n	u	n[11.4 µM]	n	3.98µM
CCOc1ccccc1-c1n[nH]c(=S)o1	n	u	n	39.8µM	n	1.78µM
CN(C)c1nc(NCc2ccccc2)nc(N/N=C/c2ccc3c(c2)OCO3)n1	n	u	n	n	n	50.1µM
CC(C)(C)c1cc(/C=C(\C#N)C(N)=S)cc(C(C)(C)C)c1O	n	x	x	x	n	28µM
CC(=O)N1CCN(c2ccc(NC(=O)c3ccccc3)cc2)CC1	n	n	n	n	n	n
O=c1[nH]c(N/N=C\c2ccc3c(c2)OCO3)nc2ccccc12	20µM	n	n	n	n	x
O=C(O)c1cc(=O)[nH]c(=O)[nH]1	u	x	x	x	n	n
COC(=O)c1[nH]c2cccc(OC)c2c1NC(=O)CN1CCN(c2cccc(OC)c2)C(C)C1 (centres undefined)	u	u	n	n	n	u
Cc1ccc(S(=O)(=O)Cn2nnnc2C(C(C)C)N2CCC(O)CC2)cc1 (centres undefined)	n	n	n	n	x	n
O=C(Nc1cccnc1)c1cccc(NC(=O)c2ccco2)c1	n	n	n	n	n	40µM
C[C@]12CCC3C(CC=C4C[C@@H](O)CC[C@@]43C)C1CCC2[C@]1(C)CCC(=O)O1 (some centres undefined)	n	56µM	u	u	n	u
